Assay results reported in PubChem BioAssay.
For part of these data: Results with a measured potency or affinity are listed apart. Activity calls are given as the source filed them.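 How the source made its calls, unless noted: active means calcium signal cut by more than 3 SD below the full-agonist control yet still positive, in both repeats and the earlier primary screen; inactive means the rest.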

Assays:
[1] = tested on: TRPC4 beta (transient receptor potential cation channel C4), mouse; assay: activators of mouse TRPC4 channel, confirmation, cell-based, Fluo4 calcium, HEK293 TRPC4beta/mu-opioid, duplicates, 10 µM (AID 2426;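 active means fluorescence ratio normalized to control raised more than 50% in primary screen plus both repeat runs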); settings: Fluo4 calcium fluorescence, at 10 µM; hits give high values
[2] = tested on: transient receptor potential cation channel C4 beta (TRPC4), mouse; assay: activators of mouse TRPC4 channel, confirmation, cell-based, second round, Fluo4, HEK293 TRPC4beta/mu-opioid, 1 µM (AID 2461;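 active means primary screen active and over 50% activation in each of two duplicate runs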); settings: Fluo4 calcium fluorescence, at 1 µM; hits give high values
[3] = tested on: TRPC4 (transient receptor potential cation channel C4 beta), mouse; assay: positive allosteric modulators of mouse TRPC4, confirmation, cell-based, second round, Fluo-4, HEK293 TRPC4beta/mu-opioid, 1 µM (AID 2554;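 active means primary screen hit whose fluorescence ratio, in both repeats, exceeds the weak agonist control mean by 3 SD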); settings: DAMGO EC20, Fluo-4 calcium flux, at 1 µM; hits give high values
[4] = tested on: TRPC4 beta (transient receptor potential cation channel C4), mouse; assay: positive allosteric modulators of mouse TRPC4, confirmation, cell-based, Fluo-4, HEK293 TRPC4beta/mu-opioid (AID 2555;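 active means primary screen hit whose calcium fluorescence ratio, in both repeats, exceeds the weak agonist control mean by 3 SD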); settings: DAMGO EC20, Fluo-4 calcium flux, at 10 µM; hits give high values
[5] = molecular target: Short transient receptor potential channel 4 (Mus musculus) (UniProt Q9QUQ5); assay: inhibitors of mouse TRPC4 channel, confirmation, cell-based, Fluo4, HEK293 TRPC4beta/mu-opioid (AID 2636); settings: DAMGO, Fluo4 calcium flux, at 10 µM; hits give high values
[6] = molecular target: Short transient receptor potential channel 4 (Mus musculus) (UniProt Q9QUQ5); assay: inhibitors of mouse TRPC4 channel, confirmation, cell-based, second round, Fluo4, HEK293 TRPC4beta/mu-opioid, 1 µM (AID 2637;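 active means calcium signal ratio cut to more than 3 SD under the fully stimulated control mean yet still positive, in both repeats and the primary screen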;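 on inhibition: percent of integrated ratio relative to wells lacking test compound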); settings: Fluo4 calcium flux, DAMGO, at 1 µM; hits give high values
[7] = molecular target: Short transient receptor potential channel 4 (Mus musculus) (UniProt Q9QUQ5); assay: mouse TRPC4 channel activators, dose response, cell-based, HEK293 TRPC4/mu-opioid, Fluo-4 calcium (AID 434937;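 active means primary screen activator hit with a dose response curve and TRPC4 channel activation at any tested dose; inactive means no activation, no dose response, or not a primary hit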)
[8] = molecular target: Short transient receptor potential channel 4 (Mus musculus) (UniProt Q9QUQ5); assay: TRPC4 positive allosteric modulators, dose response, cell-based, HEK293 TRPC4/mu-opioid, Fluo-4 calcium, EC20 DAMGO (AID 434941;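 active means earlier screen potentiator hit that boosts the TRPC4 ion channel at some dose, with a dose response; inactive means no potentiation, no dose response, or not a prior hit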;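 further: calcium entry triggered by an EC20 dose of DAMGO at the co-expressed mu-opioid receptor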)
[9] = molecular target: Short transient receptor potential channel 4 (Mus musculus) (UniProt Q9QUQ5); assay: mouse TRPC4 channel inhibitors, dose response, cell-based, HEK293 TRPC4/mu-opioid, Fluo-4 calcium (AID 434942;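 active means primary screen inhibitor hit that blocks the TRPC4 channel at some tested dose, yielding a dose curve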)
[10] = molecular target: Short transient receptor potential channel 6 (Mus musculus) (UniProt Q61143); assay: inhibition of mouse TRPC6 channel, confirmation, selectivity assay for TRPC4 inhibitor project, cell-based, HEK293, membrane potential dye, duplicate (AID 434948;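 active means active in primary screen and both duplicates, each dropping signal beyond three positive-control SD with fluorescence still positive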); settings: HEK293 TRPC6, membrane potential dye fluorescence, at 10 µM, stimulated with maximal-effect acetylcholine; hits give high values
[11] = molecular target: Short transient receptor potential channel 6 (Mus musculus) (UniProt Q61143); assay: activation of mouse TRPC6 channel, confirmation, selectivity assay for TRPC4 activator project, cell-based, HEK293, membrane potential dye, duplicate (AID 434950;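 active means membrane potential signal rise above negative control mean plus 3 SD in both duplicates, also active in the earlier TRPC4 screen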); settings: HEK293 TRPC6, membrane potential fluorescence, at 10 µM; hits give high values
[12] = molecular target: Short transient receptor potential channel 6 (Mus musculus) (UniProt Q61143); assay: TRPC6 potentiation by TRPC4 potentiator hits, confirmation, selectivity assay for TRPC4 potentiator project, HEK293 cells, membrane potential dye, duplicate (AID 434952;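 active means compound raising the membrane signal above positive-control mean plus 3 SD in both repeats, and a primary screen hit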); settings: HEK293 TRPC6, membrane potential dye fluorescence, at 10 µM, maximal acetylcholine added after compound; hits give high values
[13] = molecular target: Short transient receptor potential channel 4 (Mus musculus) (UniProt Q9QUQ5); assay: calcium flux activators in TRPC4/5HT1a cells, counter-screen for TRPC4 activator project, cell-based, second counter screen, HEK293 TRPC4/5HT1a, Fluo-4 (AID 434977;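 active means calcium signal rise above buffer-control mean plus 5 SD in both duplicates, and also a hit in the primary screen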); settings: Fluo-4 calcium flux, at 10 µM; hits give high values
[14] = calcium flux inhibitors in TRPC4/5HT1a cells, confirmation, counter-screen for TRPC4 inhibitor project, cell-based, second counter screen, HEK293 TRPC4/5HT1a, Fluo-4 (AID 434978;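 active means primary screen active whose calcium signal fell more than 3 SD beyond the full-serotonin control mean in both duplicate plates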;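 on outcome: serotonin given first at submaximal then at maximal dose after compound preincubation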); settings: Fluo-4 calcium flux, at 10 µM, serotonin added to trigger calcium flux; hits give high values
[15] = tested on: TRPC4 (mouse), co-expressed with 5HT1a in HEK293; assay: calcium flux potentiators in TRPC4/5HT1a cells, confirmation, counter-screen for TRPC4 potentiator project, cell-based, second counter screen, HEK293 TRPC4/5HT1a, Fluo-4 (AID 434979;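 active means signal rise over 3 SD above mean of control wells given weak agonist, in both repeats and first screen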); settings: Fluo-4 calcium flux, at 10 µM, serotonin added at its EC20 dose; hits give high values
[16] = calcium flux activation in mu-opioid HEK293 cells, confirmation, counter-screen for TRPC4 activator project, cell-based, HEK293 mu-opioid receptor line (AID 449723;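 active means hit in primary screen, with calcium signal over 5 SD above buffer well mean in both duplicates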;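 further: counter screen cells carry the mu-opioid receptor alone and lack TRPC4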); settings: Fluo-4 calcium fluorescence, at 10 µM; hits give high values
[17] = calcium flux enhancement in mu-opioid HEK293 cells, confirmation, counter-screen for TRPC4 allosteric potentiator project, cell-based, HEK293 mu-opioid receptor line (AID 449724;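 active means calcium signal rise more than 3 SD above the low-dose agonist control mean, in both duplicate plates and the primary screen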); settings: Fluo-4 calcium flux, at 10 µM, compound added before EC20 DAMGO stimulus; hits give high values
[18] = thallium flux activation in parental CHO cells, counter-screen for KCNQ1 potentiator project (AID 493006;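 active means duplicate-averaged activation above buffer control mean plus 5 SD of those controls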;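 further: fluorescence ratio of max minus min over baseline after K+ and Tl+ depolarization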); settings: parental CHO-K1 cells, FluxOR thallium flux, at 10 µM; hits give high values
[19] = molecular target: Potassium voltage-gated channel subfamily KQT member 1 (Homo sapiens) (UniProt P51787); assay: KCNQ1 potassium channel potentiators, confirmation, FluxOR thallium flux, CHO cells, duplicates (AID 493007;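 active means potentiation averaged over duplicate wells exceeding buffer-only control mean by more than 3 SD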;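 further: 0% = buffer-only wells and 100% = R-L3 activator control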); settings: KCNQ1 cell line, FluxOR thallium flux fluorescence, at 10 µM; hits give high values, % of reference activator effect, buffer zero
[20] = molecular target: Potassium voltage-gated channel subfamily KQT member 2 (Rattus norvegicus) (UniProt O88943); assay: rat KCNQ2 channel potentiation, selectivity assay for KCNQ1 potentiator project, KCNQ2-CHO-K1 cells (AID 493009;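 active means mean duplicate potentiation above the buffer control mean plus 5 SD of buffer wells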;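 further: assay conditions were tuned for KCNQ1 rather than KCNQ2 modulators; signal is max minus min fluorescence divided by baseline after thallium stimulus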); settings: FluxOR thallium flux fluorescence, at 10 µM; hits give high values, scaled: buffer 0, activator control 100
Sequence of Potassium voltage-gated channel subfamily KQT member 2 (Rattus norvegicus) (O88943 whole entry, looked up): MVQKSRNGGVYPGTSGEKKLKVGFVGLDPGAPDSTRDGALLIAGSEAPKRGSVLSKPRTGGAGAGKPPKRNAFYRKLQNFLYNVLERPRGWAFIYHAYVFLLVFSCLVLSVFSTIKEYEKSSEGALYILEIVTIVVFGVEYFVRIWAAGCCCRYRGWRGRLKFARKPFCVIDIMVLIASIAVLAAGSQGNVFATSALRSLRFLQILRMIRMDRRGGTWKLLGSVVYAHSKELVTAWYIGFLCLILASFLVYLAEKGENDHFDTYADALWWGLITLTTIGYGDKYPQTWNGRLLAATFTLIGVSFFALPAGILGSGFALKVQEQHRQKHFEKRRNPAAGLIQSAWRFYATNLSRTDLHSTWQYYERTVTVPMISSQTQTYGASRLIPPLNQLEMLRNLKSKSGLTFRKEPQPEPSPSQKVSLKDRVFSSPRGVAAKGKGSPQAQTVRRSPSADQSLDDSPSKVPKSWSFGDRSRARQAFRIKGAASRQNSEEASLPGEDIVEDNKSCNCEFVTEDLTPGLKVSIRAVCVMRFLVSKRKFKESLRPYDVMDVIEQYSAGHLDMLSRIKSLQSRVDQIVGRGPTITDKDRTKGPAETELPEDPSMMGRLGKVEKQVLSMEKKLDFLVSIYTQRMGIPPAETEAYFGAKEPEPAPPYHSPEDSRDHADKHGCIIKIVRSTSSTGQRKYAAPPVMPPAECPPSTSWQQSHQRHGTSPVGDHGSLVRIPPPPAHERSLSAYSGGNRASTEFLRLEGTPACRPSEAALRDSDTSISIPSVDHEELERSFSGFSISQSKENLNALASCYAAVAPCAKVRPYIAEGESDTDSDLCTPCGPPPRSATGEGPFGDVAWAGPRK

Sequence of Short transient receptor potential channel 6 (Mus musculus) (Q61143 whole entry, looked up): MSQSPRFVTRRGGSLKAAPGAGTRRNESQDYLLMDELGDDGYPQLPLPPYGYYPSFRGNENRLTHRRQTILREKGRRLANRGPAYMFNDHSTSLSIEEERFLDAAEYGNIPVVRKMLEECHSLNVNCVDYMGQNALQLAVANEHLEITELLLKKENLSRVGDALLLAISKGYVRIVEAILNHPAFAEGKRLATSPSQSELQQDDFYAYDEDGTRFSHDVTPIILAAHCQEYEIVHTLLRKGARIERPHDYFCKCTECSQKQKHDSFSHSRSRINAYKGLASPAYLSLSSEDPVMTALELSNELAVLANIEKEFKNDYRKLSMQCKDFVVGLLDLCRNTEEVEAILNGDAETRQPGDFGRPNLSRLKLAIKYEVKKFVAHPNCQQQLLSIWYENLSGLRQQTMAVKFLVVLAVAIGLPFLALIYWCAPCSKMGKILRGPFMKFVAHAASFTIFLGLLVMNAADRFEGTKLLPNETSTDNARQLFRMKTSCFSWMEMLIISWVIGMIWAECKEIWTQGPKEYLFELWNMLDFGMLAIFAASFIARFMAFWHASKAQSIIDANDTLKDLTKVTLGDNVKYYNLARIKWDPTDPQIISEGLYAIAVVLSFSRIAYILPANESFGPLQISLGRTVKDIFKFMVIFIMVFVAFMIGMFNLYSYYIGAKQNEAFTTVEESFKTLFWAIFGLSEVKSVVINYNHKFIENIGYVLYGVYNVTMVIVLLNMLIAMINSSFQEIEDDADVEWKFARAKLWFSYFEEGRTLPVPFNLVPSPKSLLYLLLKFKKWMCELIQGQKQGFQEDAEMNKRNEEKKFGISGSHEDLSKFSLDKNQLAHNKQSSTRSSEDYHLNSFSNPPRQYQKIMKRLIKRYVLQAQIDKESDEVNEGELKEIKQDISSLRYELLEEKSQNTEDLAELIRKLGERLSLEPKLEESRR
Sequence of Short transient receptor potential channel 4 (Mus musculus) (Q9QUQ5 whole entry, looked up): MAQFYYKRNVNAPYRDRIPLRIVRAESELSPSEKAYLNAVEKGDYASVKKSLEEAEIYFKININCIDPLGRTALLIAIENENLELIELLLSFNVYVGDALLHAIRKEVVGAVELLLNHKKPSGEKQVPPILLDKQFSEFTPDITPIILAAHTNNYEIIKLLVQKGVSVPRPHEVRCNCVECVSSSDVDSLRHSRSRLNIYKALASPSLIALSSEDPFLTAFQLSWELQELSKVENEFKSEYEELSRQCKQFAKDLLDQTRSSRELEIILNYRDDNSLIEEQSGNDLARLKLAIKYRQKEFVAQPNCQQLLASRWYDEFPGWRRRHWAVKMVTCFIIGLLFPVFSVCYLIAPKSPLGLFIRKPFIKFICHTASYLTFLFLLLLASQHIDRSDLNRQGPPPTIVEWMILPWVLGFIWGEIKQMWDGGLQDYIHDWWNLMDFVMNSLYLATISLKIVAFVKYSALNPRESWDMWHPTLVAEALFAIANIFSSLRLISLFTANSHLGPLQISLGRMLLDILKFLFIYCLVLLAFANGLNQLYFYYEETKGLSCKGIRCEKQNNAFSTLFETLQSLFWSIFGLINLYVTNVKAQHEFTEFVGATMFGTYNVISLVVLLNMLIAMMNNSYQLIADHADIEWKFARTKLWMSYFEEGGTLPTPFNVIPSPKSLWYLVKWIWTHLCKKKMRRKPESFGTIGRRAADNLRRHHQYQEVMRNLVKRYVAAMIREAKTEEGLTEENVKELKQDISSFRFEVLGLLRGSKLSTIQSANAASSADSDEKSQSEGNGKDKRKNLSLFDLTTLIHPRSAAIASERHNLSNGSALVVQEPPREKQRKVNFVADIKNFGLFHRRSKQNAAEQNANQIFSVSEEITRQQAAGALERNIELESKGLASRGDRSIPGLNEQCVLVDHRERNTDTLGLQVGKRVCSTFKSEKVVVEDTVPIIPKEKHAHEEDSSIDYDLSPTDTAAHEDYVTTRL
Sequence of Potassium voltage-gated channel subfamily KQT member 1 (Homo sapiens) (P51787 whole entry, looked up): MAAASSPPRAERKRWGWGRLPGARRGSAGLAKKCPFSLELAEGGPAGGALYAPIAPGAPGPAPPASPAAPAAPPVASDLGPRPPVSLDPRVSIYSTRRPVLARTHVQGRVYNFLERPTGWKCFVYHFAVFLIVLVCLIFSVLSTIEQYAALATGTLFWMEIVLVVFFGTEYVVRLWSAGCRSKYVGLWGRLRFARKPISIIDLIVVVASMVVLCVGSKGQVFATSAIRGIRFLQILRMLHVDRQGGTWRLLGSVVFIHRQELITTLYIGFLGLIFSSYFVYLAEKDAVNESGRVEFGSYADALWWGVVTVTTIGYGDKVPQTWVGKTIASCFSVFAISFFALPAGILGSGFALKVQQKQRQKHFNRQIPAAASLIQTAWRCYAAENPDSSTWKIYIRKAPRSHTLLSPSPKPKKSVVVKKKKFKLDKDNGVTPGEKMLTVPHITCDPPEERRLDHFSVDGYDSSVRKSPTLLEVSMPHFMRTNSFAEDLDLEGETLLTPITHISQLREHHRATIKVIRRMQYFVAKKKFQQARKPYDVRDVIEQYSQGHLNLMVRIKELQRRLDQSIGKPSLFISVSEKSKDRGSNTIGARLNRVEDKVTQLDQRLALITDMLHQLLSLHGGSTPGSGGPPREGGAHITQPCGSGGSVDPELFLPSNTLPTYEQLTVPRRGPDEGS

Cc1nn(-c2cc(C(F)(F)F)ccc2Cl)c2nc(C(Cl)(Cl)Cl)[nH]c(=O)c12
outcome [1]: inactive | outcome [2]: inactive | outcome [3]: inactive | outcome [4]: inactive | outcome [5]: inactive | outcome [6]: inactive | outcome [7]: inactive | outcome [8]: inactive | outcome [9]: inactive | outcome [10]: inactive | outcome [11]: inactive | outcome [12]: inactive | outcome [13]: inactive | outcome [14]: inactive | outcome [15]: inactive | outcome [16]: inactive | outcome [17]: inactive | activation [18]: 191% (active) | potentiation [19]: 52.5% (active) | potentiation [20]: 218% (active)

COCCNC(=O)/C(C#N)=C/c1cc(C(C)C)c(OC)cc1C
outcome [1]: inactive | outcome [2]: inactive | outcome [3]: inactive | potentiation [4]: 14% (active) | outcome [5]: inactive | outcome [6]: inactive | outcome [7]: inactive | outcome [8]: inactive | outcome [9]: inactive | outcome [10]: inactive | outcome [11]: inactive | outcome [12]: inactive | outcome [13]: inactive | outcome [14]: inactive | potentiation [15]: 20.4% (active) | outcome [16]: inactive | outcome [17]: inactive

CCCc1ccc(OCc2ccc(C(=O)N3CCSCC3)o2)cc1
outcome [1]: inactive | outcome [2]: inactive | outcome [3]: inactive | potentiation [4]: 36% (active) | outcome [5]: inactive | outcome [6]: inactive | outcome [7]: inactive | outcome [8]: inactive | outcome [9]: inactive | outcome [10]: inactive | outcome [11]: inactive | outcome [12]: inactive | outcome [13]: inactive | outcome [14]: inactive | potentiation [15]: 30.2% (active) | outcome [16]: inactive | outcome [17]: inactive

Cc1ccc(S(=O)(=O)Nc2cccc(C(=O)NCC(c3ccco3)N3CCCCC3)c2)cc1F (stereo unspecified)
outcome [1]: inactive | outcome [2]: inactive | outcome [3]: inactive | outcome [4]: inactive | inhibition [5]: 100% (active) | inhibition [6]: 39% (active) | outcome [7]: inactive | outcome [8]: inactive | outcome [10]: inactive | outcome [11]: inactive | outcome [12]: inactive | outcome [13]: inactive | outcome [14]: inactive | outcome [15]: inactive | outcome [16]: inactive | outcome [17]: inactive

CCCCCCCNC(=O)COc1ccc2c(c1)C(=O)CC(C)(C)O2
outcome [1]: inactive | outcome [2]: inactive | outcome [3]: inactive | outcome [4]: inactive | inhibition [5]: 81% (active) | inhibition [6]: 46% (active) | outcome [7]: inactive | outcome [8]: inactive | outcome [10]: inactive | outcome [11]: inactive | outcome [12]: inactive | outcome [13]: inactive | inhibition [14]: 24.7% (active) | outcome [15]: inactive | outcome [16]: inactive | outcome [17]: inactive

CC(=O)C1=C(O)C(=O)N(Cc2ccccc2)C1c1ccc([N+](=O)[O-])cc1 (stereo unspecified)
outcome [1]: inactive | outcome [2]: inactive | outcome [3]: inactive | outcome [4]: inactive | inhibition [5]: 95% (active) | inhibition [6]: 61% (active) | outcome [7]: inactive | outcome [8]: inactive | outcome [10]: inactive | outcome [11]: inactive | outcome [12]: inactive | outcome [13]: inactive | inhibition [14]: 34.5% (active) | outcome [15]: inactive | outcome [16]: inactive | outcome [17]: inactive

Fc1ccccc1COc1ccccc1CNCc1ccncc1
outcome [1]: inactive | outcome [2]: inactive | outcome [3]: inactive | outcome [4]: inactive | inhibition [5]: 79% (active) | outcome [6]: inactive | outcome [7]: inactive | outcome [8]: inactive | outcome [10]: inactive | outcome [11]: inactive | outcome [12]: inactive | outcome [13]: inactive | outcome [14]: inactive | outcome [15]: inactive | outcome [16]: inactive | outcome [17]: inactive

Cc1cccc2cc(CN(Cc3nnnn3Cc3ccccc3)C3CCCC3)c(=O)[nH]c12
outcome [1]: inactive | outcome [2]: inactive | outcome [3]: inactive | outcome [4]: inactive | inhibition [5]: 91% (active) | inhibition [6]: 63% (active) | outcome [7]: inactive | outcome [8]: inactive | outcome [10]: inactive | outcome [11]: inactive | outcome [12]: inactive | outcome [13]: inactive | outcome [14]: inactive | outcome [15]: inactive | outcome [16]: inactive | outcome [17]: inactive

COCCn1c(SCC(=O)Nc2ccccc2OC)nc2c([nH]c3ccccc32)c1=O
outcome [1]: inactive | outcome [2]: inactive | outcome [3]: inactive | outcome [4]: inactive | inhibition [5]: 71% (active) | outcome [6]: inactive | outcome [7]: inactive | outcome [8]: inactive | outcome [10]: inactive | outcome [11]: inactive | outcome [12]: inactive | outcome [13]: inactive | inhibition [14]: 36.6% (active) | outcome [15]: inactive | outcome [16]: inactive | outcome [17]: inactive

COc1cccc(C(CNC(=O)C(c2ccccc2)c2ccccc2)N(C)C)c1 (stereo unspecified)
outcome [1]: inactive | outcome [2]: inactive | outcome [3]: inactive | outcome [4]: inactive | inhibition [5]: 89% (active) | outcome [6]: inactive | outcome [7]: inactive | outcome [8]: inactive | outcome [10]: inactive | outcome [11]: inactive | outcome [12]: inactive | outcome [13]: inactive | outcome [14]: inactive | outcome [15]: inactive | outcome [16]: inactive | outcome [17]: inactive

OCC1(Cc2ccccc2)CCCN(Cc2cnn(-c3ccccc3)c2)C1 (stereo unspecified)
outcome [1]: inactive | outcome [2]: inactive | outcome [3]: inactive | outcome [4]: inactive | inhibition [5]: 91% (active) | inhibition [6]: 42% (active) | outcome [7]: inactive | outcome [8]: inactive | outcome [10]: inactive | outcome [11]: inactive | outcome [12]: inactive | outcome [13]: inactive | inhibition [14]: 36.1% (active) | outcome [15]: inactive | outcome [16]: inactive | outcome [17]: inactive

COc1ccccc1N(C(=O)c1snc(C(N)=O)c1N)C(C(=O)NC1CCCC1)c1ccc2ncccc2c1 (stereo unspecified)
outcome [1]: inactive | outcome [2]: inactive | outcome [3]: inactive | outcome [4]: inactive | inhibition [5]: 41% (active) | outcome [6]: inactive | outcome [7]: inactive | outcome [8]: inactive | outcome [10]: inactive | outcome [11]: inactive | outcome [12]: inactive | outcome [13]: inactive | inhibition [14]: 40.6% (active) | outcome [15]: inactive | outcome [16]: inactive | outcome [17]: inactive

NC(=O)c1nsc(C(=O)N(Cc2ccco2)C(C(=O)NCc2ccc(F)cc2)c2ccc(O)cc2)c1N (stereo unspecified)
outcome [1]: inactive | outcome [2]: inactive | outcome [3]: inactive | outcome [4]: inactive | inhibition [5]: 84% (active) | inhibition [6]: 55% (active) | outcome [7]: inactive | outcome [8]: inactive | outcome [10]: inactive | outcome [11]: inactive | outcome [12]: inactive | outcome [13]: inactive | inhibition [14]: 25.1% (active) | outcome [15]: inactive | outcome [16]: inactive | outcome [17]: inactive

COc1ccc([N+](=O)[O-])cc1NCc1ccco1
outcome [1]: inactive | outcome [2]: inactive | outcome [3]: inactive | outcome [4]: inactive | inhibition [5]: 69% (active) | outcome [6]: inactive | outcome [7]: inactive | outcome [8]: inactive | outcome [10]: inactive | outcome [11]: inactive | outcome [12]: inactive | outcome [13]: inactive | outcome [14]: inactive | outcome [15]: inactive | outcome [16]: inactive | outcome [17]: inactive

COCCNc1c2c(nc3ccccc13)CCC2
outcome [1]: inactive | outcome [2]: inactive | outcome [3]: inactive | outcome [4]: inactive | inhibition [5]: 100% (active) | inhibition [6]: 57% (active) | outcome [7]: inactive | outcome [8]: inactive | inhibition [10]: 37.5% (active) | outcome [11]: inactive | outcome [12]: inactive | outcome [13]: inactive | inhibition [14]: 11.8% (active) | outcome [15]: inactive | outcome [16]: inactive | outcome [17]: inactive
